# Experimental data taken from PubChem BioAssay AID504832 (National Center for Advancing Translational Sciences (NCATS), 2011).
# Several values for one entry are separate records, joined by “and”; a condition that tells them apart may be missing. Equal entries are not always repeated. In all, about 310,000 compounds went through this assay and about 18,000 (5.8%) were called active. Roughly 22% stayed inconclusive and do not appear here. Calls come from the whole dose curve; as a rule, active = well fitted inhibition curve with a large enough effect; inconclusive = small, poorly fitted or top-dose-only effect, or another doubt; inactive = no such curve, though single readings can be large or run the other way. The entries come from a sample that favours actives as a whole. Where a structure was tested more than once in an assay, its records may differ in their call.
# Assay: Primary qHTS for delayed death inhibitors of the malarial parasite plastid, 48 hour incubation
# Details: P. falciparum luciferase growth in erythrocytes; series mostly up to 28.7 µM; activity change, negative = inhibition: at the top concentration
# Summary of the method: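 Erythrocytes infected with P. falciparum carrying an integrated firefly luciferase reporter (2% hematocrit, 0.1% parasitemia final) were exposed to compounds in RPMI 1640 with 0.5% Albumax at 37 C, 5% CO2. Growth inhibition was scored as reduced luminescence.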
# % is set by controls: 0 for no effect and ±100 for the full control effect; potency is the fitted concentration of half-maximal effect.
SMILES,Potency,"activity change, negative = inhibition"
O=C(CSc1nnc(-c2ccco2)n1Cc1ccccc1)NC(=O)NCc1ccco1,10.4 µM (active),
Cc1cc(Cl)ccc1OCCCC(=O)Nc1cccc(-n2cnnn2)c1,,-3.27% (inactive)
O=C(CC(c1ccccc1)c1cc(Cl)ccc1O)NCCN1CCOCC1 (configuration not stated),,47.7% (inactive)
COC(=O)c1c(NC(=O)c2ccc(S(=O)(=O)N3CCOCC3)cc2)sc2c1CCN(C(C)C)C2,11.7 µM (active),
O=C(COc1ccc2ccc(=O)oc2c1)NCC(O)c1ccccc1 (configuration not stated),,18.9% (inactive)
CCCNC(=O)c1ccc(Cl)c(Cl)c1,,27.8% (inactive)
CC(=O)CC[C@@H](C)O[C@@H]1OC(C)[C@H](O)CC1O (some centres not stated),,13.5% (inactive)
O=c1[nH]cnc(O)c1C(c1ccc(F)cc1)c1c(O)nc[nH]c1=O,,-0.229% (inactive)
CCCCNC(=O)c1onc(CSc2cccc(OC)c2)c1C(=O)O,,18.7% (inactive)
Cc1ccc(NC(=O)C2CC(=O)N(c3ccc4c(c3)OCCO4)C2)cc1S(=O)(=O)N1CCCCCC1 (configuration not stated),11.7 µM (active),
Cc1nnc(SCc2ccc(C(=O)c3ccc(Cl)cc3)o2)n1-c1ccccc1,14.7 µM (active),
Cc1ccc2c(c1)N(CC(=O)NCC1CCCO1)C(=O)CO2 (configuration not stated),,4.3% (inactive)
COc1ccc(-c2cc(C(=O)NCCCN3CCOCC3)no2)cc1,,1.35% (inactive)
CCOc1cc(/C=C/C(=O)OCC(=O)NCCN2C(=O)CSC2=O)ccc1OCC(C)C,14.7 µM (active),
O=C(CN1C(=O)CCC1=O)Nc1ccc(S(=O)(=O)N2CCOCC2)cc1,,-3.85% (inactive)
Cc1ccc(OCCOc2cccc(/C=N/NC(N)=O)c2)cc1,,59.9% (inactive)
Cc1cc(C)nc(S/C=C/C(=O)c2ccccc2)n1,,0% (inactive)
COc1ccc(NC(=O)CCn2ccnc2)c(OC)c1,,2.35% (inactive)
Cc1ccc2[nH]c(=O)c(CN(C)S(=O)(=O)c3cccc4nonc34)cc2c1,,21.1% (inactive)
COc1ccccc1OCCNC(=O)CCNC(=O)c1ccccc1Cl,,2.48% (inactive)
Cc1cc(C)n(-c2nnc(N3CCN(c4ccccc4)CC3)nn2)n1,0.329 µM (active),
COC(c1ccccc1)(c1ccccc1)C(Oc1nc(C)cc(C)n1)C(=O)O (configuration not stated),inactive and 11.7 µM (active),
CCOC(=O)c1ccc2[nH]c3c(c2c1)CCCC3NC=O (configuration not stated),,3.34% (inactive)
CC(CC(=O)N1CCN(S(=O)(=O)c2ccccc2)CC1)n1cncn1 (configuration not stated),,21.2% (inactive)
COc1cc(OC)c(NC(=O)c2ccc(Br)o2)cc1Cl,8.28 µM (active),
COc1ccc2nc(C)cc(Nc3cccc(C(=O)O)c3)c2c1,,30% (inactive)

SMILES,Potency,"activity change, negative = inhibition"
c1ccc(NCc2cccc3ccccc23)nc1,,5.25% (inactive)
O=C(COC(=O)c1cnccn1)Nc1ccc(Cl)cc1C(F)(F)F,,13.7% (inactive)
CCCCc1nc(NCc2ccccc2)c(C#N)c2c1CCCC2,6.57 µM (active),
CCOC(=O)c1cnc(-n2nc(C)cc2C)nc1-n1nc(C)cc1C,,6.57% (inactive)
NC(=O)COC(=O)/C=C/c1ccc2ccccc2n1,,0% (inactive)
CN1/C(=c2/s/c(=C3/C(=O)N(c4ccccc4)NC3=Nc3ccccc3)n(C)c2=O)C(C)(C)c2ccccc21,13.1 µM (active),
O=C(NNC(=O)c1cccnc1)Nc1ccccc1,,-5.94% (inactive)
CN1C(=O)c2ccc(C(=O)Nc3ccc(Br)cn3)cc2C1=O,,0.546% (inactive)
CCN(CC)S(=O)(=O)c1ccc(Cl)c(C(=O)NCCN2CCOCC2)c1,,-1.82% (inactive)
CN(C)C(=O)CCC(=O)N1CCCCC1C(=O)Nc1ccc(Oc2ccccc2F)cc1 (configuration not stated),,27.6% (inactive)
O=C(Nc1ccc2cn[nH]c2c1)c1ccc(S(=O)(=O)N2CCOCC2)cc1,,-8.06% (inactive)
CCCN1C(=O)C(Cc2nc3ccccc3c(=O)n2-c2ccccc2)c2cc(C)ccc21 (configuration not stated),13.1 µM (active),
Cc1ccc(CCN2CC(C(=O)NCCc3ccccc3)CC2=O)cc1 (configuration not stated),,-21.6% (inactive)
O=C(COc1ccc(Cl)cc1)NC(=S)Nc1ccccc1N1CCOCC1,,12.9% (inactive)
O=C(NNC(=O)C(O)c1ccccc1)NC1CCCCC1 (configuration not stated),,25.1% (inactive)
CCOc1ccc(C(CC(=O)O)NC(=O)Cc2ccccc2)cc1OC (configuration not stated),,15.7% (inactive)
C=CCOc1ccc(/C=C2/C(=O)ON=C2C)cc1OCC,,24.4% (inactive)
CC1CCCC(C)N1C(=O)CSc1nnnn1C1CCCC1 (configuration not stated),,27.6% (inactive)
CCC(=O)OCCNc1nc(-c2ccccc2)nc2ccccc12,,20.8% (inactive)
CC(C)C(c1nnnn1C1CCCCC1)N1CCN(C(=O)c2ccco2)CC1 (configuration not stated),,-21.3% (inactive)
CCOCCCNC(=O)C1(O)c2cc(Br)ccc2NC(=O)N1c1ccc(C)c(C)c1 (configuration not stated),,-7.48% [at 0.00184 µM] (inactive)
O=C(CSC1=NS(=O)(=O)c2cc(F)ccc2N1)Nc1ccccc1F,,13.4% (inactive)
CN1CN(C)c2ccc([N+](=O)[O-])c3cccc1c23,,34.5% (inactive)
CCOc1ccc(C(C)NC(=O)CN2C(=O)NC3(CCCCC3)C2=O)cc1OCC (configuration not stated),,-11.8% (inactive)
Cc1ccc(-n2ncc3c2CC(C)(C)CC3NC(=O)CCc2cnn(C)c2)cc1 (configuration not stated),,-10.4% (inactive)
COCCNC(=O)c1onc(CSc2cccc(C)c2)c1C(=O)O,,33.9% (inactive)
